Source: PubChem (National Center for Advancing Translational Sciences (NCATS))
Most compounds without a hit are left out; they make up all but 8% or so of the library.
LASV entry inh: qHTS for Inhibitors of binding or entry into cells for Lassa Virus; Lassa virus pseudotyped entry inhibition, cell-based qHTS; 4.1% of 18,000 active; Potency, µM (top dose mostly 49.2 µM), for the others: at the highest dose activity change, negative = inhibition, hits mostly inhibitors; AID 720533, 2013
Marburg entry: qHTS for Inhibitors of binding or entry into cells for Marburg Virus; Potency, µM (series often up to 49.2 µM), for the others: top-dose activity change, negative = inhibition, most hits filed as inhibitors; Marburg virus pseudotype entry/binding inhibition, cell-based; 6.5% of 18,000 active
* marks the source's active call; other numbers are inactive results; ? = inconclusive; . = no result shown; ! = not confirmed by another sample; [ ] = remark or other dose. Calls come from the whole dose curve; tested in HEK293 cells. % is set by controls: 0 for no effect and ±100 for the full control effect; potency is the fitted concentration of half-maximal effect.

SMILES	LASV entry inh	Marburg entry
COc1ccccc1C(=O)Nc1cccc(N2CCC(NCc3cnn(-c4ccccc4)n3)CC2)c1	?	11.2µM*
Oc1ccc2c3c1O[C@H]1c4oc5ccccc5c4C[C@@]4(O)C(C2)N(CC2CC2)CC[C@]314	?	14.1µM*
CCOC(=O)CCN1C(=O)[C@@H]2[C@H]3[C@H](O)[C@H](O)CC(=NOCc4ccccc4)[C@@H]3CC[C@H]2C1=O	-17.5%[8.59 µM]	-7.2%[8.59 µM]
OCCN1CCN(CC/C=C2/c3ccccc3Sc3ccc(Cl)cc32)CC1	-28.0%[17.8 µM]	?
COc1cc2c(cc1OC)[C@@H]1O[C@](CCCCN3C(=O)c4ccccc4C3=O)(C2)OC2=C1C(=O)CCC2	.	-17.1%[8.59 µM]
CC(=O)NC1C(OC2OC(CC(O)C3OC([N+]4=CCC(=O)NC4=O)C(O)C3O)C(O)C(O)C2NC(=O)/C=C/CCCCCCCCC(C)C)OC(CO)C(O)C1O (centres undefined)	-27.8%	?
CC(C)CON=C1C[C@@H](O)[C@@H](O)[C@@H]2[C@H]3C(=O)N(C4CCCCC4)C(=O)[C@@H]3CC[C@H]12	31.4%[8.59 µM]	?
C[C@H]1CC[C@H]2C(=O)N(Cc3ccccc3)C[C@@H](O)CN2[C@H]1c1ccc(Br)cc1	7.1%[8.59 µM]	-33.0%[8.59 µM]
CN(C)Cc1ccccc1-c1nc(N2CCOCC2)c2ccccc2n1	-10.5%	17.8µM*
NC(=O)c1sc(-n2cnc3ccccc32)cc1OCc1ccccc1Br	.	15.8µM*
COC(=O)C1=C(C(=O)OC)[C@@H]2N(Cc3ccccc3)c3ccccc3[C@@]23C[C@@H](CO)N=C3N1	-9.6%[8.59 µM]	-1.2%[8.59 µM]
CCC[C@H]1CN(c2ccc(Br)cc2)C(=O)[C@H]1CC(=O)NC	13.6%	24.6%
COc1cc2c(cc1OC)[C@@H]1O[C@](c3ccsc3)(C2)OC2=C1C(=O)CC(C)(C)C2	-11.4%[8.59 µM]	-12.1%[8.59 µM]
Cc1noc(C)c1-c1nc(N2CCOCC2)c2ccccc2n1	-2.0%	4.6%
CCc1cc2c(nc1CC)CCN(CCC(C)=NOC[C@H]1O[C@H](c3ccccc3)C=C[C@H]1Oc1ccc(OC)cc1)C2	2.3%[8.59 µM]	-25.2%[8.59 µM]
C[C@@H]1CC[C@H]2C(=O)N(Cc3cccc([N+](=O)[O-])c3)C[C@H](O)CN2[C@@H]1c1cccc(Br)c1	.	-10.0%[8.59 µM]
O=C(C=Cc1ccccc1)Nc1cccc(C(=O)NC2CC2)c1	42.9%	115.1%
CC(C)(C)c1ccc(C(=O)CCCN2CCC(OC(c3ccccc3)c3ccccc3)CC2)cc1	8.91µM*	-67.5%
C[C@@H]1C=CCCO[C@]12C(=O)Nc1ccc(O)cc12	-18.8%[8.59 µM]	9.5%[8.59 µM]
COC(=O)[C@@H]1CC[C@H](C)[C@@H](c2ccc(C)cc2)N1C(=O)c1ccc(C=NO[C@H](C)CN2CCCc3nc(C)c(C)cc32)cc1	7.2%[8.59 µM]	?
CC(=O)C1CCC2C3CCC4=CC(=O)CC[C@@]4(C)C3CC[C@]12C (some centres undefined)	9.3%	22.4µM*
COC(=O)CC=C1c2ccccc2[C@@H](OC)[C@@H]1C	37.8%[8.59 µM]	16.2%[8.59 µM]
COC(=O)[C@H]1O[C@@H](c2c(OC)c(OC)c(C)c(OC)c2OC)[C@H](C)[C@@H](O)[C@@H]1C	1.7%[8.59 µM]	6.2%[8.59 µM]
CC(C)(c1ccc(OCC2CO2)cc1)c1ccc(OCC2CO2)cc1 (centres undefined)	8.91µM*!	7.08µM*!
N=C(N)N1Cc2ccccc2C(O)C1 (centres undefined)	0.2%	13.5%
SMILES	LASV entry inh	Marburg entry
NS(=O)(=O)c1ccc(Nc2cc(-c3cccc(O)c3)[nH]n2)cc1	43.3%	78.5%
Cc1c(C(=O)NN2CCCCC2)nn(-c2ccc(Cl)cc2Cl)c1-c1ccc(Cl)cc1	15.8µM*	14.1µM*
CS(=O)(=O)CCNCc1nc(-c2ccc3ncnc(Nc4ccc(F)c(Cl)c4)c3c2)cs1	-29.8%	?
COC(=O)C1=C(C)N(Cc2ccccc2)C(=NCCCCO)NC1c1cccc(F)c1 (centres undefined)	.	57.1%[8.59 µM]
CCN1C(=NCc2cccc(C(F)(F)F)c2)NC(c2ccccc2)C(C(=O)OC)=C1C (centres undefined)	5.2%[8.59 µM]	?
CC(=O)Nc1c(N)[nH]c(=O)n(C)c1=O	4.4%	-2.9%
CC[C@@H](C(=O)[C@@H](C)[C@@H](O)[C@H](C)[C@@H]1O[C@@H]([C@@H](CC)C(=O)O)CC[C@@H]1C)[C@H]1O[C@]2(C=C[C@@H](O)[C@]3(CC[C@@](C)([C@H]4CC[C@](O)(CC)[C@H](C)O4)O3)O2)[C@H](C)C[C@@H]1C	3.16µM*	-78.8%
Oc1ccc2c3c1O[C@H]1c4c(c5ccccc5n4Cc4ccccc4)C[C@@]4(O)C(C2)N(CC2CC2)CC[C@]314	14.1µM*	7.94µM*
O=P(O)(O)O	35.5µM*	6.31µM*
Cc1ncc(COP(=O)(O)O)c(CN)c1O	-8.8%	0.6%
CC(C)N1CCN(c2ccc(C(=O)c3c(-c4ccc(O)cc4)sc4cc(O)ccc34)cc2)CC1	?	5.01µM*
CC(C)CON=C1C[C@@H](O)[C@@H](O)[C@@H]2[C@H]3C(=O)N(c4ccc(F)cc4F)C(=O)[C@@H]3CC[C@H]12	-28.7%[8.59 µM]	-10.3%[8.59 µM]
COc1ccc(C2Sc3ccccc3N(CCN(C)C)C(=O)[C@@H]2OC(C)=O)cc1 (some centres undefined)	-27.7%	?
CCC[C@H]1CN(c2ccccc2)C(=O)[C@H]1CC(=O)Nc1ccc(OC)cc1	10.5%	3.8%
CN1C=CC(=O)[C@@H](O)[C@@H]1c1ccccc1Br	20.2%	4.7%
C=CS(=O)(=O)O	-13.8%	22.4µM*
CC[C@@]1(O)C[C@H](O[C@H]2C[C@H](N(C)C)[C@H](O[C@H]3C[C@H](O)[C@H](O[C@H]4CCC(=O)[C@H](C)O4)[C@H](C)O3)[C@H](C)O2)c2c(cc3c(c2O)C(=O)c2c(O)cccc2C3=O)[C@H]1C(=O)OC	8.91µM*	?
C=C/C(=C/C(=O)C[C@H](C)C[C@@H](C)CC[C@H](O)[C@H](C)C(=O)C[C@@H](O)[C@H](C)[C@@H](C)OC(=O)C[C@@H](O)C1=C(C)C(=O)OC1=O)CC	2µM*	2.51µM*
COC(=O)[C@H]1Cc2c([nH]c3ccccc23)CN1C(=O)COc1ccc2c(C)cc(=O)oc2c1	-11.9%	-12.1%
